Experimental data: PubChem BioAssay AID686949 (The Scripps Research Institute Molecular Screening Center, 2013)
The whole screen tested about 3,200 compounds, of which about 2,200 (69%) were called active.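 The calls were made as follows: active = activation, as change over the incubation, above the mean of all tested compounds plus 3 SD (cut at about 13% in these data); inactive = the rest.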 So high a share suggests a set chosen from earlier hits. Only a sample is shown.

Biological target: Kallikrein-7 (Homo sapiens) (UniProt P49862)
Sequence (P49862 whole entry, looked up): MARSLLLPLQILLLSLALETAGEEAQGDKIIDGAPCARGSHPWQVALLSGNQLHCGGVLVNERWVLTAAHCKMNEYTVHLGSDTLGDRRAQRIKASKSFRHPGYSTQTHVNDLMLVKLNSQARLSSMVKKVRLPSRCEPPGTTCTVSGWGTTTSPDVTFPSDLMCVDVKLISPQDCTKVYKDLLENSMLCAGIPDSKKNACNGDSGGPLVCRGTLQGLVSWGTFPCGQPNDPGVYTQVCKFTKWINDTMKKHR
Experiment: activation of human kallikrein-7 proenzyme – biochemical, fluorescence intensity, triplicate, confirmation (AID 686949)
Conditions: purified proKLK7, EDANS-DABCYL substrate fluorescence; at 7 µM; active compounds read high; scaled: vehicle 0, mature enzyme 100

activation, active:
Cc1cc(C)c2nc3nc(C)cc(C)c3c(N)c2c1 69%
CCN1CCCC1CNC(=O)c1cc2cc(OC)c(OC)cc2[nH]1 (stereo not given) 24.7%
Cc1nn(-c2ccccc2)c(C)c1NC(=O)COC(=O)c1cc(Cl)ccc1O 24.2%
CC1CC(C)CN(S(=O)(=O)c2cccc(C(=O)N3C(=O)c4cccc(N)c4C3=O)c2)C1 (stereo not given) 240%
CCCc1cc(=O)oc2c(C)c(O)c(CN3CCCCC3)cc12 62.8%
COCc1cc(=O)oc2cc(NS(=O)(=O)c3ccc(C)cc3)ccc12 72.3%
CCCn1c(=NC(C)=O)c(C(=O)OCC)cc2c(=O)n3ccccc3nc21 33.5%
CCOc1ccc(N2C(=O)CC(N(O)c3ccccc3)C2=O)cc1 (stereo not given) 166%
Cc1nc2ccc(N)nc2nc1C 49.6%
COCC(C)OC(=O)c1c(N)n(CCCN2CCOCC2)c2nc3ccccc3nc12 (stereo not given) 20%
O=c1oc2c(CN3CCCCC3)c(O)ccc2c2c1CCCCC2 74.6%
COc1ccc(-c2cc(C(=O)n3cnc4ccccc43)c3ccccc3n2)cc1 56.7%
CCCCc1cc(=O)oc2cc(C)cc(OCc3nn[nH]n3)c12 28.8%
CN(C)C(=O)c1coc2nc3ccccc3nc12 104%
Cc1ccc(C2Nc3ccccc3C(=O)N2CCN2CCNC2=O)cc1 (stereo not given) 16.7%
CCC1=C(C(=O)OC)C(c2cc(OC)ccc2OC)C(C#N)=C(N)O1 (stereo not given) 32.8%
CCN1CCc2c(C#N)c(NCc3ccccc3)nc(NCCO)c2C1 31.4%
CC1CCCN(C(=O)c2cc(-c3ccco3)nc3ccccc23)C1 (stereo not given) 36.6%
CC(OC(=O)c1ccccc1NCCO)C(=O)Nc1ccnn1C(C)C (stereo not given) 26.1%
CCOc1ccc(-n2c(SCC(=O)Nc3cc(C)c(NC(=O)c4ccccc4)cc3OC)nnc2-c2cccs2)cc1 15.9%
COc1ccc(CCNC(=O)Nc2ccc3c(c2)c(=O)n(C)n3C)cc1OC 24.5%
COC(=O)c1cnn2c(C(F)(F)F)cc(-c3ccco3)nc12 38.9%
CCc1nc(Nc2ccc(NC(C)=O)cc2)c2oc3ccccc3c2n1 69.9%
CN(C(=O)c1ccccn1)c1nnc(-c2ccccn2)s1 74%
O=C(O)c1ccc2c3c(cccc13)C(=O)N(OS(=O)(=O)c1ccccc1)C2=O 181%
O=c1oc2cc(O)ccc2cc1-c1ccc(F)cc1 76%
COc1cc(/C=N\NC(=O)c2nonc2N)c(OC)cc1Br 75.4%
CC(=O)Nc1ccc(-c2cn3cccnc3n2)cc1 74%
C[C@@H]1C(c2ccc(F)cc2)=NN(c2ccc(Br)cc2)[C@H]1C(=O)N1CCOC1=O 27.9%
Cc1cc(=O)oc2c3c(cc(OCC(=O)N[C@H](C(=O)O)c4ccccc4)c12)OC(C)(C)CC3 34%
Cc1cc(=O)oc2c3c(cc(OCC(=O)NCCC(=O)N[C@@H](C)C(=O)O)c12)OC(C)(C)CC3 58.2%
COc1c(N2CCN(C(=S)Nc3ccccc3F)C(C)C2)c(F)cc2c(=O)c(C(=O)O)cn(C3CC3)c12 (stereo not given) 18.5%
CC(=O)Nc1nc(C)c(-c2csc(Nc3ccc(S(N)(=O)=O)cc3)n2)s1 17.4%
COC(=O)Cc1nc2c(N)nc(N)nc2[nH]c1=O 18.7%

activation, inactive:
COc1ccc2nc(Nc3nc4cc5c(cc4s3)OCCO5)sc2c1 -12.6%
COCCN(CCOC)c1nc(N)c2c(N)nc3c(c2c1C#N)CC(=O)N3Cc1ccc(Cl)cc1 -29.9%
CC(C)(C)Nc1c(-c2cccs2)nc2ccccn12 -59.6%
COc1cccc(NC(=O)CN(C)C(=O)/C=C/c2cc(OC)ccc2OC)c1 -101%
CCOc1ccccc1C1C(C(=O)OC)=CN(C)C=C1C(=O)OC -23.5%
CCN(CC(=O)Nc1c(F)cccc1F)C(=O)c1ccc(-c2ccc(C(C)=O)cc2)o1 -16.9%
CCC(c1nnnn1Cc1ccco1)N(CCc1ccccc1)Cc1cc2ccc(OC)cc2[nH]c1=O (stereo not given) -0.98%
CCNC(=S)Nc1ccc2c(c1)c(=O)n(C)n2Cc1ccc(Cl)cc1 -4.46%
Cc1oc2nc(SCC(=O)Nc3ccc(S(N)(=O)=O)cc3)nc(NC(=O)c3ccccc3)c2c1C 5.56%
Cc1nc2ccccc2cc1O -5.12%
O=C(/C=C/c1ccc2c(c1)OCCO2)c1ccc(O)cc1 3.2%
